Only some compounds are listed: those with a hit (about 5.2% of all), similar ones and a draw of the others.
PostGolgi yeast: growth inhibition of a yeast mutant, post-Golgi transport screen; post-Golgi transport phenotypic cell assay; inhibition, % at 10 µM; 0.9% of 98,000 active; AID 739;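 also: yeast cells grown in 1536-well plates; yeast grown about 18 h at 30C before absorbance read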
Candida biofilm: kills Candida albicans biofilms; C. albicans biofilm + clotrimazole, Alamar Blue; inhibition, % at 6 µM; 0.14% of 85,000 active;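 active = inhibition above 20%; inactive = inhibition below 20%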;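 also: preformed 24 hr biofilms exposed to compound for 48 hr; 0% = biofilm without compound and 100% = blank killed by clotrimazole plus chlorhexidine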
PostGolgi ctrl: inhibits growth of the yeast control strain. efflux-deficient yeast background strain, growth absorbance A615, 16 h. inhibition, % at 10 µM. 5% of 98,000 active. AID 738
EphB4 ephrin blk: antagonists of human EphB4-ephrin-B2 interaction; P54760; EphB4 LBD / TNYL-RAW-Alexa532 peptide, fluorescence polarization; inhibition, % at 7 µM; 0.15% of 97,000 active; AID 720;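 active = inhibition above the screen-wide mean inhibition plus 3 SD, cut at about 15% in these data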;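 also: 0% = DMSO wells and 100% = excess unlabeled TNYL-RAW peptide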
Target sequence (P54760 whole entry, looked up, the tested form may be a part): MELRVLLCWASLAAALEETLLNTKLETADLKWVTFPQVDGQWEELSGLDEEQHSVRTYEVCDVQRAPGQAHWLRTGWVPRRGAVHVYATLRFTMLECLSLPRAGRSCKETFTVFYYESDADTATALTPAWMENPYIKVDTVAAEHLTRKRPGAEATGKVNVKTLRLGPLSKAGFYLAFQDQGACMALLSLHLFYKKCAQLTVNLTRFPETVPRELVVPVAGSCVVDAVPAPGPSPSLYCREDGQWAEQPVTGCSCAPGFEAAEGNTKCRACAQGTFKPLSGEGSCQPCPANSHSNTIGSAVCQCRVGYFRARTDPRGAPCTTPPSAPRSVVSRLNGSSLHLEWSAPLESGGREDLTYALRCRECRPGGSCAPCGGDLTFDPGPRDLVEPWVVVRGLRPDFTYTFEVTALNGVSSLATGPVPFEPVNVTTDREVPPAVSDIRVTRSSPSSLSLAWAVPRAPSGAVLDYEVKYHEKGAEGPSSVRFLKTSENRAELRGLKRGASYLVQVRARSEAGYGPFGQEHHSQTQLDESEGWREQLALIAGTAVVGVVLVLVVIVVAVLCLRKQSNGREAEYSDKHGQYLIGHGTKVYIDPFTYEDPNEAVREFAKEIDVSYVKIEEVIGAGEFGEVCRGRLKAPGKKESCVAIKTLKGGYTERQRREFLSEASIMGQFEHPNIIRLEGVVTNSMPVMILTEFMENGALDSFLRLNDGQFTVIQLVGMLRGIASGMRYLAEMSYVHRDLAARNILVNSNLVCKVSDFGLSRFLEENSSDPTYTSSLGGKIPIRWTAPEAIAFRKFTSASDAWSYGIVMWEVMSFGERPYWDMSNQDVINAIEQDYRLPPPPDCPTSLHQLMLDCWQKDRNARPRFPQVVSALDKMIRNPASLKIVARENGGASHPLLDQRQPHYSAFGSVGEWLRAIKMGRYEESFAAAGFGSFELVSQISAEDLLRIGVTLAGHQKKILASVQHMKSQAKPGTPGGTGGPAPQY
Numbers without * were called inactive; . = no result given. Rule as the data show it, unless noted: active = inhibition above about 30%; inactive = the rest.

SMILES	PostGolgi yeast	Candida biofilm	PostGolgi ctrl	EphB4 ephrin blk
O=C(Nc1ccc(N2CCOCC2)c(C(=O)O)c1)c1ccco1	8.3	.	3.2	5.9
Nc1ccc(C(=O)N/N=C2\CCCc3c2[nH]c2ccccc32)cc1	-4.8	.	43.9*	5.0
Cc1cc(C)cc(Oc2ncnc3c2ncn3Cc2c(Cl)cccc2Cl)c1	-1.0	-2.5	34.1*	-0.5
CCCCCn1c(SCc2ccncc2)nc2cc(C(=O)NCc3ccco3)ccc2c1=O	-2.2	6.4	43.4*	-2.4
O=C(Nc1ccc(Cl)c(Cl)c1)C1=Cc2ccccc2OC1	8.9	4.5	42.3*	-2.5
Cc1cc(NC(=O)CN2CCC(n3nnc4cc(C(F)(F)F)ccc43)CC2)no1	-8.0	6.7	14.7	0.2
COc1ccccc1-n1c(=S)sc2c(=O)n(Cc3ccco3)c(SC)nc21	0.2	-3.7	45.5*	.
COc1ccccc1NC(=O)CN1C(=O)NC(CC(C)C)C1=O (stereo not drawn)	4.2	4.4	48.0*	-3.3
COCCCn1c(CCC(=O)O)ccc1-c1cccs1	-2.5	2.2	30.5*	-3.8
CCOc1ccc(-c2[nH]ncc2Oc2ccccc2OC)c(O)c1	9.5	1.5	21.8	-9.0
Cc1ccc(OCc2nnc(SCC(=O)c3cccs3)n2-c2ccccc2)cc1C	0.8	2.6	18.6	-1.3
COc1cc(C(=O)N(Cc2ccco2)Cc2cc3ccccc3[nH]c2=O)cc(OC)c1OC	1.5	.	28.0	2.0
CC1=Nc2ccccc2/C1=C\c1nc(-c2ccc(F)cc2)oc1O	-16.2	0.0	7.5	15.4*
CCOC(=O)CC(=O)CSc1nc2nc(C)cc(C)n2n1	-2.4	6.0	30.4*	-1.3
Cc1ccc(SCc2ccc(C(=O)NCc3ccncc3)cc2)cc1	0.6	.	4.9	3.4
O=C(COc1c(Br)cc(Br)c2cccnc12)N1CCc2ccccc2C1	-7.2	6.6	67.5*	0.7
COc1ccc(Cl)cc1NC(=O)c1cccnc1	23.0	9.4	4.2	5.4
O=C(NCc1ccco1)C(c1cccs1)N(C(=O)Cc1cccs1)c1ccccc1 (stereo not drawn)	37.6*	3.7	7.5	2.4
CCOC(=O)c1ccc(NC(=S)NCCc2ccccc2)cc1	3.9	.	4.5	4.3
Cc1ccc(Cl)cc1NC1=NC(=S)N(C(C)C)C12CCCCC2	.	8.5	.	2.6
Cc1ccc(S(=O)(=O)Cc2ccc(C(=O)N3CCCC3)o2)cc1	1.1	11.8	-1.7	1.6
CCn1cc(C(=O)O)c(=O)c2cc(F)c(N3CCN(C(=O)Nc4ccccc4)CC3)cc21	-1.9	10.6	-2.1	-5.7
O=C(c1ccccc1)c1ccc(N2CCCC2)cc1	-2.3	3.7	7.7	-5.7
COc1cc(/C=N/c2oc(-c3ccccc3)cc2C#N)ccc1O	14.7	.	18.9	4.0
COc1ccc(Cc2nc(C(=O)NCc3ccccc3OC)cs2)cc1	1.3	.	35.0*	2.6
SMILES	PostGolgi yeast	Candida biofilm	PostGolgi ctrl	EphB4 ephrin blk
CCOc1ccc(-c2[nH]ncc2-c2ccc(OC)c(OC)c2)c(O)c1	-2.4	0.1	11.8	-5.0
CCC(C)NS(=O)(=O)c1ccc(OCC(=O)NCc2ccco2)cc1 (stereo not drawn)	7.2	2.2	-6.7	2.7
Cc1onc(-c2ccccc2Cl)c1C(=O)Nc1sc2c(c1C#N)CCC2	-10.3	6.1	30.1*	-1.7
CC(=O)c1ccc(NC2=C(N3CCOCC3)C(=O)c3ccccc3C2=O)cc1	1.4	.	34.2*	-2.8
COc1ccccc1NC(=O)CCn1c(=O)sc2ccccc21	.	3.8	.	5.0
Cc1cc(C)c2[nH]c(=O)c(C(c3nnnn3Cc3ccc4c(c3)OCO4)N3CCC(C)CC3)cc2c1 (stereo not drawn)	-0.2	5.6	33.2*	-2.5
Cc1ccc(C(=O)O/N=C2\CCCc3ccccc32)cc1	-2.3	.	37.8*	3.4
COc1cccc(C2=NOC(C(=O)Nc3ccccc3SC)C2)c1 (stereo not drawn)	4.0	1.6	4.5	1.5
Cc1ccc(Cc2c(C)nc3c(C(=O)O)cnn3c2C)cc1	.	11.9	.	-2.9
Cc1nc(CS(=O)(=O)c2ccccc2)cc(Sc2ccc(Cl)cc2Cl)n1	4.8	.	37.1*	0.8
C/C(N)=C(/C#N)C(=O)COC(=O)COc1ccc(Cl)cc1C	1.0	.	4.6	2.3
CN(Cc1ccccc1)Cc1nc2c(c(=O)n(C)c(=O)n2C)n1CCCc1ccccc1	4.1	2.1	51.6*	3.0
Cc1ccc(NS(=O)(=O)c2cc(C(=O)N3CCc4ccccc4C3)ccc2Cl)cc1	35.2*	.	63.8*	-8.0
O=C(/C=C/c1ccc([N+](=O)[O-])cc1)NCC1CCCO1 (stereo not drawn)	4.2	.	5.2	-12.2
COc1ccc(S(=O)(=O)NC(CC(=O)NCc2ccco2)C(C)C)cc1 (stereo not drawn)	-0.2	.	37.9*	7.3
N#Cc1c(C(F)(F)F)cc(-c2cccc(Cl)c2)[nH]c1=O	0.6	.	20.9	6.2
Cc1ccc(Cn2ncn3c(cc4ccccc43)c2=O)cc1	1.7	.	34.5*	6.4
CC(=O)Nc1ccc(SCC(=O)OCC(=O)NC(=O)NCc2ccco2)cc1	8.7	3.6	3.5	16.3*
O=C(COC(=O)C(Cc1ccccc1)NC(=O)c1ccco1)NC1CC1 (stereo not drawn)	7.6	.	7.7	16.6*
COc1ccc(OC2C(=O)N(Cc3ccc4c(c3)OCO4)C2c2sccc2C)cc1 (stereo not drawn)	-1.1	.	18.7	0.7
CCCCSc1nc(C)cc(C)c1S(=O)(=O)c1ccccc1C	0.0	.	13.6	1.1
Cc1ccc(C)c2[nH]c(=O)c(CN(CC3CCCO3)C(=O)NC3CCCCC3)cc12 (stereo not drawn)	0.5	5.7	10.1	.
O=C(CCc1nc2ccccc2[nH]c1=O)OCC(=O)c1cccc2ccccc12	1.8	.	27.1	4.2
CCCc1cc(=O)[nH]c(SCC(N)=O)n1	8.7	6.4	4.1	-1.3
COc1ccc(/C=N/NC(=O)c2nc(-c3ccccc3)cc(-c3ccccc3)n2)cc1	8.5	.	31.2*	-3.0
SMILES	PostGolgi yeast	Candida biofilm	PostGolgi ctrl	EphB4 ephrin blk
CCOc1ccc(-c2[nH]ncc2Oc2ccccc2OCC)c(O)c1	91.1*	8.3	56.9*	1.6
Brc1cc(Br)c2nc(-c3ccc(N4CCOCC4)cc3)ccc2c1	3.0	.	36.5*	-2.1
Nc1ccccc1-c1nnn(CC(=O)N2CCCc3ccccc32)n1	.	7.6	.	-0.5
S=C(NCc1ccco1)N1CCN(Cc2ccc(Cl)cc2Cl)CC1	8.0	.	31.8*	-10.6
CC(C)OC(=O)Cn1cnc2ccc(Br)cc2c1=O	-5.4	6.5	10.8	2.1
O=C(N/N=C/c1ccco1)c1cc(-c2ccc3ccccc3c2)n[nH]1	13.2	-0.2	43.1*	0.2
CC1=C(C(=O)Nc2cc(-c3cccc(F)c3)[nH]n2)C2(CCCCC2)OC1=O	2.0	-2.9	31.7*	.
Fc1ccccc1-c1nc(NCCCN2CCOCC2)c2ccccc2n1	.	5.5	.	.
COc1cc2c(cc1OC)C(C(=O)Nc1ccc3c(c1)OCCO3)C(c1cccnc1)N(C)C2=O (stereo not drawn)	-4.2	6.9	1.2	-2.9
c1ccc(-c2ccc(OCCOCCn3cncn3)cc2)cc1	-3.3	1.0	44.3*	-2.6
Cc1ccc(NC(=O)CN(C)C(=O)CSc2nc3ccccc3c(=O)n2Cc2ccco2)cc1	5.4	2.8	9.5	3.8
